The record followed here is PubChem BioAssay AID1259240 (Keith Lab, Institute of Cancer Science, University of …, 2017).

Each structure is given as a SMILES string. Unmarked numbers belong to inactive results. Active and inactive are the calls of the source. Rule as the data show it: active = fold change mostly below about -2 (no sharp cut-off); inactive = mostly above about -1.8.

A short description of the experiment: TERT promoter activity modulators, primary screen, cell-based, luciferase reporter, human (AID 1259240). As to conditions: A2780 TERT promoter luciferase reporter, 16 h; at 20 µM, fold versus average of vehicle-only wells.
In the case of `COc1cc2c(=O)c(S(=O)(=O)c3ccccc3)cn(Cc3ccccc3Cl)c2cc1OC`, the fold change was -1.09.
On to `Cc1ccc(C2C3=C(CC(C)(C)CC3=O)Nc3ncnn32)cc1` (stereo unspecified), for which the call was inactive.
Turning to `CC1CCN(C(=O)Cn2cc(/C=C3/C(=O)Nc4ccccc43)c3ccccc32)CC1`, the fold change is 1.13.
The same measure, in the same setting: the same measure for `O=C(CCSCCc1ccccn1)Nc1nccs1`: 1.07; for `COc1ccc(-c2csc3nc(-c4ccccc4F)oc(=O)c23)cc1OC`: -1.03; for `Cc1ccc(Cn2ccc(NC(=O)c3noc(C(C)C)c3[N+](=O)[O-])n2)cc1`: -2.42 (active).
The same measure, in the same setting: under `COCC(=O)N1N=C(c2ccc(NS(C)(=O)=O)cc2)CC1c1ccco1` (stereo unspecified) stands 1.02.
On the same count and under the same terms, under `CCOC(=O)c1cc2cc(Cl)ccc2oc1=O` stands 1.32; under `CC(=O)c1ccc2c(c1)c1ccccc1n2C`, -3.04 (active).
On to `CCc1ccc(S(=O)(=O)n2c(C)nc3ccccc32)cc1`, for which the fold change is -2.42 (active).
On the same count and under the same terms, under `CS(=O)(=O)Nc1ccc(C2=NN(S(C)(=O)=O)C(c3ccccc3)C2)cc1` (stereo unspecified) stands 1.5; under `O=C(CN1C(=O)COc2ccc(S(=O)(=O)N3CCCC3)cc21)NCCCN1CCOCC1`, -1.17.
With `Cn1c(C(=O)NCCN2CCOCC2)cc2c(=O)[nH]c3ccccc3c21`, the fold change was 1.17.
On the same count and under the same terms, under `O=c1/c(=C/c2ccco2)sc2nc(-c3ccccc3Br)nn12` stands 1.48; under `C=CCOc1ccc(-c2nc3s/c(=C\c4cccc(OC(C)=O)c4)c(=O)n3n2)cc1`, 1.2.
As to `COC(=O)c1[nH]c(=O)c2ccccc2c1O`, the fold change is -1.15.
